# Values joined by “and” are separate entries in the source; they are usually repeats but may differ in a detail not shown here. Identical values can stand only once. Values without a mark were called inactive. Records with an inconclusive call do not appear. Active and inactive are the calls of the source. Unless noted, calls come from the whole dose curve; as a rule, active = well fitted curve in either direction with a large enough effect (not every such curve was filed as active); inconclusive = small, poorly fitted or top-dose-only effect, or another doubt; inactive = flat fitted curve, though single readings scatter.
# What was measured:
# [1] = AP1 Signaling Pathway (AID 357); conditions: ME-180 AP-1-bla reporter, EGF-induced, beta-lactamase ratio, 5 h;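 note: ME-180 reporter cells stimulated with EGF at its EC50 level; % is set by controls: 0 for no effect and ±100 for the full control effect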
# In short: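 Titration-series screen for positive or negative modulators of EC50 EGF-induced signaling in ME-180 cells carrying an AP-1-driven beta-lactamase reporter. After 5 hours at 37 degrees Celsius, CCF4 460nm/530nm emission ratio gave %Activity; AC50 values derived.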
# [2] = molecular target: Cytochrome P450 1A2 (Homo sapiens) (UniProt P05177); assay: p450-cyp1a2 (AID 410; calls by dose curve; note: potency is the fitted concentration of half-maximal effect;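 for activity change, negative = inhibition: -100% = full effect of reference inhibitor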); conditions: recombinant CYP1A2, luciferin-ME demethylation, luminescence; series mostly up to 25.6 µM
# Sequence of Cytochrome P450 1A2 (Homo sapiens) (P05177 whole entry, looked up): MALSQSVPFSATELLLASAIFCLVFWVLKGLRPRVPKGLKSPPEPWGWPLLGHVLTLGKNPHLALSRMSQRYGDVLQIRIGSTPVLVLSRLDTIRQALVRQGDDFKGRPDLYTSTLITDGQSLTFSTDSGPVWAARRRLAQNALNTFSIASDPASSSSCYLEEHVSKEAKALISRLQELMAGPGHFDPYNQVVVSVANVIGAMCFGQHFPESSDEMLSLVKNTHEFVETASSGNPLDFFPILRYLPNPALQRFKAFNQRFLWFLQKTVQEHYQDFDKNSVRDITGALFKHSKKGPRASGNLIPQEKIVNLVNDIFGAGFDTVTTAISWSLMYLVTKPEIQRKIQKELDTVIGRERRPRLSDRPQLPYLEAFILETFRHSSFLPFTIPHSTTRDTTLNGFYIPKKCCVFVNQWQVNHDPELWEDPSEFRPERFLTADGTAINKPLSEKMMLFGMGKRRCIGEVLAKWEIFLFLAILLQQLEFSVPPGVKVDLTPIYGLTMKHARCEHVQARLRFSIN
# In short: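 20nM CYP1A2 with 100uM Luciferin-ME (at Km) in 100mM KPO4; compound preincubated 10 min, NADPH regeneration added, 60 min at room temperature. Luciferin quantified by luminescence after detection reagent; normalized to 57 uM furafylline.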
# [3] = Cell Viability - BJ (AID 421; calls by dose curve;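 note: potency is the fitted concentration of half-maximal effect; cells exposed to compound for 40 hours at 37 °C before readout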); conditions: BJ fibroblast viability, qHTS
# In short: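 Quantitative HTS: ATP depletion in BJ cells after 40 hr compound exposure in complete culture medium, detected with CellTiter-Glo; AC50 from standard Hill fits.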
# [4] = Cell Viability - Jurkat (AID 426;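 active = dose-dependent loss of cell ATP signal giving a full or clear fitted curve, ranked by lower potency value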; note: potency is the fitted concentration of half-maximal effect); conditions: qHTS
# In short: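 Jurkat (Clone E6-1) cells, 5000/well in complete medium, exposed to compounds for 40 hr at 37C; intracellular ATP measured by CellTiter-Glo luminescence after 20 min at room temperature. AC50 from Hill fits.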
# [5] = Cell Viability - Hek293 (AID 427;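 active = compounds whose dose-response curve shows a full or clear partial loss of cell viability, called from curve shape rather than a numeric limit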;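 note: potency is the fitted concentration of half-maximal effect; cells exposed to compound for 40 hours at 37 °C before reading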); conditions: qHTS
# In short: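 AC50 values derive from Hill-modelled concentration-response of ATP-based luminescence, normalized between DMSO-only and 100 uM tamoxifen controls. Cells were exposed in complete culture medium for 40 hr at 37 °C before detection.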
# [6] = Cell Viability - HepG2 (AID 433; calls by dose curve;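 note: potency is the fitted concentration of half-maximal effect; potency for ATP loss meaning cytotoxicity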); conditions: qHTS
# In short: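 HepG2 cells, 1500 per well, treated 40 hr at 37 °C in complete medium; viability from intracellular ATP by CellTiter-Glo luminescence. Normalized to DMSO and 100 uM tamoxifen; AC50 from Hill fit of qHTS concentration-response.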
# [7] = Cell Viability - MRC5 (AID 434; calls by dose curve;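 note: potency is the fitted concentration of half-maximal effect; potency reflects cytotoxicity seen as loss of intracellular ATP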); conditions: MRC5 lung fibroblast viability, qHTS
# In short: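 qHTS cytotoxicity in human lung fibroblast MRC5 cells; 40 hr treatment, 37 °C; cellular ATP by luciferase luminescence; DMSO = 0%, 100 uM tamoxifen = 100% inhibition; Hill-fit AC50.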
# [8] = Cell Viability - SK-N-SH (AID 435; calls by dose curve;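 note: potency is the fitted concentration of half-maximal effect; compound exposure lasted 40 h at 37 °C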); conditions: SK-N-SH neuroblastoma cell viability qHTS
# In short: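 SK-N-SH neuroblastoma cells (1500/well) treated 40 h at 37 °C in complete medium; viability read as cellular ATP by CellTiter-Glo luminescence. Normalized to DMSO and 100 uM tamoxifen; AC50 from Hill fits of qHTS concentration-response.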
# [9] = NFAT Signaling Pathway (AID 444); conditions: Jurkat NFAT-bla M1, carbachol, beta-lactamase ratio, 5 h;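 note: carbachol stimulus at about its EC50 of 1 µM final; % is set by controls: 0 for no effect and ±100 for the full control effect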
# In short: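 Read-out: CCF4 FRET ratio (460 nm/530 nm) after 1 h RT dye loading, used for %activity and AC50 from titration series. Cells: Jurkat NFAT-β-lactamase/M1 line, treated with compound plus 1 uM carbachol for 5 h, 37 °C.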
# [10] = molecular target: Mitogen-activated protein kinase 10 (Mus musculus) (UniProt Q61831); assay: JNK3 AlphaScreen Assay (AID 530); conditions: JNK3 lysate, c-Jun phosphorylation; series mostly up to 25.6 µM;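 note: kinase came from lysate of stimulated human HepG2 cells; signal reports phosphorylation of biotinylated GST-cJun 1-79 at Ser73 with 10 µM ATP; % is set by controls: 0 for no effect and ±100 for the full control effect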
# In short: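 Compound titrations were preincubated 15 minutes at room temperature with substrate, antibody and pre-activated JNK3-containing HepG2 lysate. Reactions were started with 10 uM ATP and stopped with EDTA-containing bead buffer for AlphaScreen detection.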
# [11] = Cell Viability - N2a (AID 540; active = well fitted curve in the direction sought with a large enough effect; an effect the other way counts as inactive or inconclusive;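 note: plate controls were DMSO alone for no effect and tamoxifen control for full effect; nearly all actives have a fitted effect of over 45% in size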); conditions: N2a mouse neuroblastoma cell viability; activity change, negative = cytotoxicity: at 92.2 µM (top of the series)
# In short: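 Mouse neuroblastoma N2a cells, 1500/well, exposed to compounds 40 h at 37 °C in complete medium. Viability measured as cellular ATP by CellTiter-Glo luminescence; AC50 from Hill fits of concentration-response.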
# [12] = Cell Viability - NIH 3T3 (AID 541; active = well fitted curve in the direction sought with a large enough effect; an effect the other way counts as inactive or inconclusive;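 note: plate controls were DMSO alone for no effect and tamoxifen positive control for full effect; nearly all actives have a fitted effect of over 25% in size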); conditions: NIH 3T3 cell viability, qHTS; activity change, negative = cytotoxicity: at 92.2 µM (top of the series)
# In short: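 Mouse NIH 3T3 fibroblasts, 1000 cells/well, rested 5 hr at 37 °C, then exposed to compound for 40 hr at 37 °C in complete medium. Viability read as intracellular ATP by CellTiter-Glo luminescence; AC50 from Hill-equation fits of concentration-response data.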
# [13] = Cell Viability - HUV-EC-C (AID 542; active = well fitted curve in the direction sought with a large enough effect; an effect the other way counts as inactive or inconclusive; note: % is set by controls: 0 for no effect and ±100 for the full control effect; nearly all actives have a fitted effect of over 35% in size); conditions: HUV-EC-C endothelial cell viability, qHTS; series mostly up to 92.2 µM
# In short: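 HUV-EC-C human vascular endothelial cells, 1000/well, exposed to compound for 40 hr at 37 °C in complete medium. Intracellular ATP was read by CellTiter-Glo luminescence. AC50 came from Hill-equation fits of concentration-response data.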
# [14] = Cell Viability - H-4-II-E (AID 543; active = well fitted curve in the direction sought with a large enough effect; an effect the other way counts as inactive or inconclusive; note: % is set by controls: 0 for no effect and ±100 for the full control effect; nearly all actives have a fitted effect of over 35% in size); conditions: H-4-II-E rat hepatoma viability; series mostly up to 92.2 µM
# In short: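 Rat hepatoma H-4-II-E cells, 1500 per well, treated 40 h at 37 °C in complete medium. Cellular ATP read by CellTiter-Glo luminescence; AC50 from Hill fits of concentration-response.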
# [15] = Cell Viability - SH-SY5Y (AID 544; active = well fitted curve in the direction sought with a large enough effect; an effect the other way counts as inactive or inconclusive;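 note: 0% = DMSO alone and -100% = 100 µM tamoxifen; nearly all actives have a fitted effect of over 55% in size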); conditions: SH-SY5Y neuroblastoma cell viability; viability change, negative = cytotoxic: at 92.2 µM (top of the series)
# In short: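 SH-SY5Y human neuroblastoma cells (1500/well) incubated 5 h, then compound-treated 40 h at 37 °C in complete medium. Viability read as intracellular ATP by CellTiter-Glo luminescence after 20 min; AC50 from Hill-equation fits of qHTS concentration-response.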
# [16] = Cell Viability - Renal Proximal Tubule (AID 545; active = well fitted curve in the direction sought with a large enough effect; an effect the other way counts as inactive or inconclusive;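 note: 0% = DMSO only and -100% = 100 µM tamoxifen; nearly all actives have a fitted effect of over 40% in size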); conditions: renal proximal tubule cells viability, primary cells of rat origin; activity change, negative = cytotoxicity: at 91.7 µM (top of the series)
# In short: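 Rat renal proximal tubule primary cells, 1000/well, exposed to compounds for 40 hr at 37 °C in complete medium; cellular ATP read by CellTiter-Glo luminescence. AC50 from concentration-response fitted with standard Hill equation.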
# [17] = Stat Signaling Pathway (AID 446); conditions: ME-180 (cervical carcinoma) SIE beta-lactamase reporter, IL-6 stimulated, 5 h;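 note: ME-180 cervical cancer cells given 40 pM IL-6 alongside compound; SIE-controlled beta-lactamase reporter measured as 460/530 nm FRET emission ratio; % is set by controls: 0 for no effect and ±100 for the full control effect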
# In short: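 IL-6/STAT signaling read in ME-180 cells via an SIE beta-lactamase reporter. Stimulus was 40 pM IL-6 (its AC50) for 5 hrs, so both activation and inhibition register.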
# [18] = molecular target: Glucocorticoid receptor (Homo sapiens) (UniProt P04150); assay: GR-GFP Redistribution (AID 450;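 active = compounds whose dose series gives a full or clear partial fitted curve of increased nuclear translocation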; note: potency is the fitted concentration of half-maximal effect); conditions: U2OS GR-GFP nuclear translocation, laser cytometry, 2 h
# Sequence of Glucocorticoid receptor (Homo sapiens) (P04150 whole entry, looked up, the tested form may be a part): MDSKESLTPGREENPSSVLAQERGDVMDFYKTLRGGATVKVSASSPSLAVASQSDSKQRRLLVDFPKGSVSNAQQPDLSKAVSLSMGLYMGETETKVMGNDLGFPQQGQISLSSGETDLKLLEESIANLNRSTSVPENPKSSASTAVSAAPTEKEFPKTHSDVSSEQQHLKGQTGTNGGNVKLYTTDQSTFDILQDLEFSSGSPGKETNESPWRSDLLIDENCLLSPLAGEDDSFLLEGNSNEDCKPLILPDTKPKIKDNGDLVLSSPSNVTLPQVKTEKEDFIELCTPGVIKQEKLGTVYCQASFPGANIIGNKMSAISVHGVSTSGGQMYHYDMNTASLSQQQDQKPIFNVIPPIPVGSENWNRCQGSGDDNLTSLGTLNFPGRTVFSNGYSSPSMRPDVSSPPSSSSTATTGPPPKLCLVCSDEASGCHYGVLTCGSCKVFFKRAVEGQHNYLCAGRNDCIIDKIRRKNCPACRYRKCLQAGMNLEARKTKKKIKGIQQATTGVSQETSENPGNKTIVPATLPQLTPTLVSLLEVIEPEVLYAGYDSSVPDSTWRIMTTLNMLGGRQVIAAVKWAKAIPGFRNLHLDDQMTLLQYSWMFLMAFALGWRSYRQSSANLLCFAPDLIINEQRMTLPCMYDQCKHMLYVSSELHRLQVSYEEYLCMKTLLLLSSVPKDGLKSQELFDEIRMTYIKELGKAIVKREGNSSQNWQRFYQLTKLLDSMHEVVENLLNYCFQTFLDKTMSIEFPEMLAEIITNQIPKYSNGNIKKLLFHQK
# [19] = molecular target: Glucocorticoid receptor (Homo sapiens) (UniProt P04150); assay: GR-EFC Redistribution (AID 451; calls by dose curve; note: potency is the fitted concentration of half-maximal effect); conditions: CHO-K1 GR-EFC translocation, beta-gal luminescence, 2 h
# In short: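 Translocation of GR-ED fusion to nuclear EA restores b-gal, read by luminescence after 1 h room-temperature detection. Engineered CHO-K1 biosensor cells, 1,000/well, exposed 2 h at 37 C to titrations up to 46 uM final.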
smiles,measurement,setting,value
CC(=O)Oc1ccc(C(c2ccc(OC(C)=O)cc2)c2ccccn2)cc1,"activity change, negative = inhibition",[1]; at 17.2 µM (top of the series),-26.3% and -21%
same,Potency,[2],inactive
same,Potency,[3],> 92 µM
same,Potency,[4],> 92 µM
same,Potency,[5],> 92 µM
same,Potency,[6],> 92 µM
same,Potency,[7],> 92 µM
same,Potency,[8],> 92 µM
same,"activity change, negative = inhibition",[9]; at 17.2 µM (top of the series),7.84% and -13.9%
same,outcome,[10],inactive
same,Potency,[11],inactive
same,Potency,[12],inactive
same,Potency,[13],inactive
same,Potency,[14],inactive
same,Potency,[15],inactive
same,"activity change, negative = cytotoxicity",[16],-2.53%
N[C@@H](Cc1cnc[nH]1)C(=O)O,"activity change, negative = inhibition",[1]; at 38 µM (top of the series),2.79%
same,Potency,[2],inactive
same,"activity change, negative = inhibition",[9]; at 38 µM (top of the series),-0.542%
same,"activity, negative = inhibition",[17]; at 38 µM (top of the series),27.2%
same,Potency,[18],> 46 µM
same,Potency,[19],> 46 µM
COc1c2occc2c(OC)c2c(=O)cc(C)oc12,"activity change, negative = inhibition",[1]; at 17.2 µM (top of the series),4.61% and -2.27%
same,Potency,[2],0.02 µM (active)
same,"activity change, negative = inhibition",[9]; at 17.2 µM (top of the series),4.03% and 8.21%
same,Potency,[18],> 20.6 µM
same,Potency,[19],> 20.6 µM
same,outcome,[10],inactive
C1CCc2nnnn2CC1,"activity change, negative = inhibition",[1]; at 17.2 µM (top of the series),8.91%
same,"activity change, negative = inhibition",[1]; at 38 µM (top of the series),6.67%
same,Potency,[2],inactive
same,"activity change, negative = inhibition",[9]; at 17.2 µM (top of the series),-9.11%
same,"activity change, negative = inhibition",[9]; at 38 µM (top of the series),-6.06%
same,outcome,[10],inactive
Cc1ccnc(NS(=O)(=O)c2ccc(N)cc2)n1,"activity change, negative = inhibition",[1]; at 17.2 µM (top of the series),17.4%
same,Potency,[2],inactive
same,"activity change, negative = inhibition",[9]; at 17.2 µM (top of the series),0.552%
same,"activity, negative = inhibition",[17]; at 17.2 µM (top of the series),-12.6%
same,Potency,[18],> 20.6 µM
same,Potency,[19],> 20.6 µM
same,outcome,[10],inactive
Cc1cc(=O)n(-c2ccccc2)n1C,"activity change, negative = inhibition",[1]; at 17.2 µM (top of the series),3.67%
same,Potency,[2],inactive
same,"activity change, negative = inhibition",[9]; at 17.2 µM (top of the series),-2.45%
same,"activity, negative = inhibition",[17]; at 17.2 µM (top of the series),10.3%
same,outcome,[10],inactive
O=C(O)c1cc2cc(Cc3cccnc3)ccc2o1,"activity change, negative = inhibition",[1]; at 38 µM (top of the series),-4.5%
same,Potency,[2],inactive
same,"activity change, negative = inhibition",[9]; at 38 µM (top of the series),-0.641%
same,Potency,[18],> 46 µM
same,Potency,[19],> 46 µM
same,outcome,[10],inactive
